Data published in PubChem BioAssay (NCATS).
Inconclusive results are not listed. Entries that show only a call come without a potency. Calls of active or inactive are those of the source. The call rests on the fitted dose curve; in most records, active means well fitted curve in the direction sought with a large enough effect; inconclusive means small, poorly fitted or top-dose-only effect, or another doubt; inactive means no such curve, though single readings can be large; an effect the other way counts as inactive or inconclusive.

How the values were obtained:
[1] = molecular target: Metallo-beta-lactamase type 2 (Klebsiella pneumoniae) (UniProt C7C422); assay: qHTS to identify inhibitors of the New Delhi Metallo-beta-lactamase (NDM): assay validation screen against the NCATS LOPAC Collection (AID 1794843);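 further: nitrocefin turnover by NDM-1 measured as 485 nm absorbance at plateau; series mostly up to about 38 µM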
Method in brief: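 NDM-1 at 2 nM final in 50 mM HEPES pH 7.0, 1 uM ZnSO4, 0.01% Tween20, preincubated with LOPAC compounds pinned in DMSO; 50 uM nitrocefin (stock) added. Hydrolysis read as absorbance at 485 nm in the plateau phase.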

[2] = molecular target: Glutathione peroxidase 1 (Homo sapiens) (UniProt P07203); assay: Primary qHTS Assay for Inhibitors of Recombinant Selenoprotein Glutathione Peroxidase 1 (GPX1) (AID 1845191); further: nearly all actives have a fitted effect of over 65% in size; further: potency means the concentration at half of the fitted maximal effect
Method in brief: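 GR-coupled assay: compounds preincubated 30 min at room temperature with GPX1, then reaction started with CHP; final 10 nM GPX1, 1 mM GSH, 0.5 mM CHP, 0.5 mM NADPH, 100 nM GR, 0.01% BSA, pH 7.5 Tris buffer. NADPH fluorescence (340/450 nm) read at 0 and 15 min.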

[3] = molecular target: Phospholipid hydroperoxide glutathione peroxidase GPX4 (Homo sapiens) (UniProt P36969); assay: Primary qHTS Assay for Inhibitors of Recombinant Selenoprotein Glutathione Peroxidase 4 (GPX4) (AID 1845192); further: nearly all actives have a fitted effect of over 65% in size; further: potency means the concentration at half of the fitted maximal effect
Method in brief: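 GR-coupled assay: recombinant GPX4 preincubated 30 min with compound at room temperature; final 200 nM GPX4, 1 mM GSH, 0.5 mM cumene hydroperoxide, 0.5 mM NADPH, 100 nM GR, 0.01% BSA, pH 7.5 Tris. NADPH fluorescence (340/450 nm) read at 0 and 15 min.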

Sequence of Glutathione peroxidase 1 (Homo sapiens) (P07203 whole entry, looked up): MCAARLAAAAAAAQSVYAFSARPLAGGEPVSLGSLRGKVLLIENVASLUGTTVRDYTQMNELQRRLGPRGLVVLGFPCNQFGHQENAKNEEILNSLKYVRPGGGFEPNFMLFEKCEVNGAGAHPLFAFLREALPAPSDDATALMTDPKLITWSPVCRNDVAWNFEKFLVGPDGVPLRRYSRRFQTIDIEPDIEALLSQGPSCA
Sequence of Phospholipid hydroperoxide glutathione peroxidase GPX4 (Homo sapiens) (P36969 whole entry, looked up): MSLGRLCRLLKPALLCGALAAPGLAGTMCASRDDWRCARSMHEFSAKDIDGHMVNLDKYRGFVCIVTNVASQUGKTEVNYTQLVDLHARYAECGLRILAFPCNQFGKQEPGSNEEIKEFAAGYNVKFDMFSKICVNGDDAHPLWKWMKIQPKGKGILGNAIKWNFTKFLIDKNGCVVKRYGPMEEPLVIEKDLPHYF
Sequence of Metallo-beta-lactamase type 2 (Klebsiella pneumoniae) (C7C422 whole entry, looked up): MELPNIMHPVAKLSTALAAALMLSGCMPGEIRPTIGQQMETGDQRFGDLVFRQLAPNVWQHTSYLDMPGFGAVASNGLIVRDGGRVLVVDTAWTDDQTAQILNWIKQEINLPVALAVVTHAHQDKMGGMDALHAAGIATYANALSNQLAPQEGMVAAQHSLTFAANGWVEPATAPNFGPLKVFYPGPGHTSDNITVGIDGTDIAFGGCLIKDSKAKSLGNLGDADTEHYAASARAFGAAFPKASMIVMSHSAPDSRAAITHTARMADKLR

Row | SMILES | Potency [1] | Potency [2] | Potency [3]
1 | CCCCCCCCCCCCCCC[C@H](O)[C@H](N)CO | inactive | inactive | inactive
2 | Nc1ncnc2c1nc(Br)n2C1OC2COP(=O)(O)O[C@@H]2C1O (some centres undefined) | inactive | inactive | inactive
3 | C=CCN1CCc2cc(O)c(O)cc2C(c2ccccc2)C1 (centres undefined) | inactive | inactive | inactive
4 | c1ccc(C(NCCNC(c2ccccc2)c2ccccc2)c2ccccc2)cc1 | inactive | inactive | inactive
5 | CCCc1c(-c2ccc(O)cc2)nn(-c2ccc(O)cc2)c1-c1ccc(O)cc1 | inactive | inactive | inactive
6 | Cn1cc(C(F)(F)F)nc1-c1ccc(OCC(O)CNCCOc2ccc(O)c(C(N)=O)c2)cc1 (centres undefined) | inactive | inactive | inactive
7 | N=C(N)c1ccccc1 | inactive | inactive | inactive
8 | COc1ccc2c(c1)c(CC(=O)O)c(C)n2Cc1ccc(Cl)cc1 | inactive | inactive | inactive
9 | OC[C@H]1O[C@H](n2cnc3c(N[C@H]4CCC[C@@H]4O)ncnc32)[C@H](O)[C@@H]1O | inactive | inactive | inactive
10 | Cc1ccc([N+](=O)[O-])cc1S(=O)(=O)N(C)C | inactive | inactive | inactive
11 | C[C@]12C=CC(=O)C=C1CC[C@@H]1C2=CC[C@]2(C)[C@@H](C(=O)CN3CCN(c4cc(N5CCCC5)nc(N5CCCC5)n4)CC3)CC[C@@H]12 | inactive | inactive | inactive
12 | NC1C=CC=C(C(=O)O)C1 (centres undefined) | inactive | inactive | inactive
13 | CC(=O)C(C)=O | inactive | inactive | inactive
14 | CCCCCCN(CCCCCC)C(=O)Cc1c(-c2ccc(F)cc2)[nH]c2ccccc12 | inactive | inactive | inactive
15 | CCCCCCCCCC[Si](C)(C)CCC(=O)NC(Cc1ccc(C)cc1)c1ccccc1 (centres undefined) | inactive | inactive | inactive
16 | NCCCCN | inactive | inactive | inactive
17 | N[C@H](C(=O)O)c1cc(O)cc(O)c1 | inactive | inactive | inactive
18 | Cn1c(=O)c2[nH]c(-c3ccc(S(=O)(=O)O)cc3)nc2n(C)c1=O | inactive | 10 µM (active) | 11.2 µM (active)
19 | CCCCCCC/C=C\CCCCCCCCC(=O)O | inactive | inactive | inactive
20 | CC(=O)SC1CC2=CC(=O)CC[C@]2(C)C2CC[C@@]3(C)C(CC[C@@]34CCC(=O)O4)C12 (some centres undefined) | inactive | inactive | inactive
21 | CC#CCOC(=O)c1c(C)nc2sc3c(c2c1N)CCC(O)C3 (centres undefined) | inactive | inactive | inactive
22 | O=C(O)CCC(=O)N1CCCC1C(=O)O (centres undefined) | inactive | inactive | inactive
23 | COc1cc(C(O)C(=O)O)ccc1O (centres undefined) | inactive | inactive | inactive
24 | CCCCCC[C@@H]([C@@H](C)O)n1cnc2c(N)ncnc21 | inactive | inactive | inactive
25 | N[C@@H](Cc1ccc(F)cc1)C(=O)O | inactive | inactive | inactive
26 | CN(C)C(=O)/N=N/C(=O)N(C)C | inactive | inactive | inactive
27 | Nc1ncnc2c1c(-c1ccc(Oc3ccccc3)cc1)cn2C1CCCC1 | inactive | inactive | inactive
28 | COc1cc(C(O)CO)ccc1O (centres undefined) | inactive | inactive | inactive
